Compound activity deposited in PubChem BioAssay by National Center for Advancing Translational Sciences (NCATS).
The list is not random: actives were taken first. Their share in the collection is about 2.2%.
Mm-Cpn inhibitor: M. maripaludis TRiC chaperonin inhibition | AID 504842 | purified Mm-Cpn ATPase, ADP Transcreener TR-FRET | Potency, µM (top dose mostly 76.9 µM), usual class: inhibitors | hit rate 0.031% among 330,000; also: nearly all actives have a fitted effect of over 80% in size
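Purified archaeal chaperonin (25 nM final) was preincubated with compound for 10 min at 37°C, then ATP (10 uM final) was added for 30 min at 37°C in Tris pH 7.4/KCl/MgCl2/DTT buffer. ADP was quantified by HTRF Transcreener TR-FRET.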
GLP1R ag: agonists of human GLP-1 receptor | P43220 | Potency, µM (titrated, usually from 45.6 µM), hits mostly activators | hit rate 0.007% among 380,000 | HEK293 GLP-1R CRE-luciferase, luminescence, 4-6 h; cells express a hypersensitive GLP-1R form
Target sequence (P43220 whole entry, looked up): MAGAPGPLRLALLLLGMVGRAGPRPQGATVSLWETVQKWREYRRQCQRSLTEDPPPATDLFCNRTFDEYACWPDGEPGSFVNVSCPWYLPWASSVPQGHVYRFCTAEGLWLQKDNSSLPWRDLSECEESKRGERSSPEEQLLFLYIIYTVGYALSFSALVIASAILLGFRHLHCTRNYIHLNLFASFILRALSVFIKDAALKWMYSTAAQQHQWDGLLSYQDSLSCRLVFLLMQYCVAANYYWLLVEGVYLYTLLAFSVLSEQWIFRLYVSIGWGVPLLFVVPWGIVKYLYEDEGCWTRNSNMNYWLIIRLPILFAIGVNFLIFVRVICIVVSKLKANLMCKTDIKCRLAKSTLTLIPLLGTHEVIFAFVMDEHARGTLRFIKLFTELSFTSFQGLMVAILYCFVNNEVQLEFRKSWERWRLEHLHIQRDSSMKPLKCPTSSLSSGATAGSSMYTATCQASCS
GLP-1R inv ag: acts as inverse agonist at human GLP-1 receptor; AID 624417; hit rate 1.6% among 410,000; Potency, µM (series often up to 38.3 µM), most hits filed as inhibitors; P43220; HEK293 GLP-1R CRE-luciferase, luminescence, 24 h; GLP-1R form is constitutively active; also: nearly all actives have a fitted effect of over 55% in size
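Luminescence readout: a drop in cAMP-driven luciferase signal flags inverse agonism at a constitutively active GLP-1R stably expressed in HEK293. Compound exposure lasted 24 hr at 37 deg C, 5% CO2.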
CCT chaperon mod: changes cytosolic chaperonin activity; activity change, % (concentration not given with the values), hits read low; hit rate 0.3% among 360,000; AID 651819; purified chaperonin ATPase assay, HTRF ADP detection, 30 min; in the data active = activity change below about -30%
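We incubate TRiC, 40 or 20 nM final, with library compounds at 76 uM and 10 uM ATP for 30 min at 37 °C. ADP formed is detected with Transcreener HTRF reagents after 30 min at room temperature.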
uPA generation: blocks generation of uPA at the cell surface | hit rate 0.31% among 330,000 | Potency, µM (doses to about 38.3 µM), actives largely listed as inhibitors | cell surface uPA generation assay, qHTS; active = well fitted inhibition curve with a large enough effect; inconclusive = small, poorly fitted or top-dose-only effect; inactive = no such curve, though single readings can be large or run the other way; tested in mouse RAW 264.7 cells; also: nearly all actives have a fitted effect of over 55% in size
GLP1R cytotox: cytotoxicity in counter-screen for GLP-1R inverse agonists | HEK293 cAMP-luciferase reporter cells, luminescence, 24 h | Potency, µM (highest dose often 38.3 µM), most hits filed as inhibitors | hit rate 0.13% among 410,000 | AID 624418;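 also: loss of luciferase light is scored as toxicity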
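To flag toxic compounds, the library was rerun on cells for 24 hr at 37 deg C and 5% CO2. Viability-linked luminescence was captured 12 min after adding luciferase detection reagent.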
Hits are given with their value; – = inactive; ? = inconclusive; · = no result given; [ ] = another dose, or the depositor's remark. Unless noted, calls follow the shape of the dose curve; as a rule, active = well fitted curve in the direction sought with a large enough effect; inconclusive = small, poorly fitted or top-dose-only effect, or another doubt; inactive = no such curve, though single readings can be large; an effect the other way counts as inactive or inconclusive.

SMILES	Mm-Cpn inhibitor	GLP1R ag	GLP-1R inv ag	CCT chaperon mod	uPA generation	GLP1R cytotox
CN(CC(=O)Nc1ccccc1-c1ccccc1)C1CCCCC1	–	–	?	–	–	–
CCCOP(=O)(OCCC)c1nc(-c2ccccc2)oc1NCc1ccccc1	–	–	10µM	–	–	–
COc1c(C)cc(C(=O)C2CCCN(Cc3cccc(C)n3)C2)cc1C (stereo unspecified)	–	–	8.91µM	–	–	–
CCC(=C(c1ccc(OC)cc1)c1ccc(OC)cc1)c1cn(CC(O)CN2CCN(C)CC2)c2ccccc12 (stereo unspecified)	–	–	10µM	–	–	?
COc1cc(OC)cc(C(=O)Nc2ccc(Br)cc2C(=O)c2ccccc2)c1	–	–	–	–	–	–
Cc1cc(C)c2sc(NC(=O)c3ccc([N+](=O)[O-])o3)nc2c1	–	–	–	–	?	–
CCN1CCN(Cc2cc(Br)cc(OC)c2O)CC1	–	–	–	–	·	–
Nc1c(C(=O)Nc2ccc3c(c2)OCCO3)nnn1CCc1ccccc1	–	–	–	–	7.9µM	–
Cc1ccc(-n2nc3c(=O)n(CC(=O)NCC(C)c4ccccc4)nc(C)c3c2C)cc1 (stereo unspecified)	·	·	?	·	·	–
CCCCC[C@@H]1CCCCC[C@@H](O)C[C@@H](O)[C@H](O)/C=C/C(=O)O1	·	–	–	–	·	–
COc1ccc(C(=O)NC(=S)Nc2cccc(S(=O)(=O)N3CCOCC3)c2)cc1	–	–	?	–	–	?
Cc1ccc(Cl)cc1N1CCN(C(=O)C2CCCN(S(=O)(=O)c3ccc(Br)s3)C2)CC1 (stereo unspecified)	·	·	?	·	·	–
Cc1ccc(C(=O)NCCSC2CCCCC2)cc1S(=O)(=O)Nc1ccccc1	–	–	11.2µM	–	–	?
O=C(NCc1ccc(Cl)cc1)C1CCN(C(=O)c2cnn(-c3ccccc3)c2-n2cccc2)CC1	·	·	?	·	·	–
C[N+]1(CCF)[C@@H]2CC[C@@H]1CC(OC(=O)C(O)(c1ccccc1)c1ccccc1)C2 (stereo partly specified)	·	–	·	·	·	·
CC[C@H](O)C(C[C@H](C)N(C)C)(c1ccccc1)c1ccccc1	·	–	·	·	·	·
CC1CCC(C(C)C)C(OCC(O)CN2CCCC(C)C2)C1 (stereo unspecified)	–	–	8.9µM	–	–	?
c1ccc(N2CCN(c3nc(NCc4ccco4)c4ccccc4n3)CC2)cc1	–	–	7.1µM	–	–	?
CC1(NC(=O)CC(c2ccccc2)(c2ccccc2)c2ccccc2)CCN(CCCc2ccccc2)C1=O (stereo unspecified)	–	–	–	–	?	–
COc1ccc(-c2nn(-c3ccccc3)cc2C(=O)N2c3ccc(C)cc3C3CN(C)CCC32)cc1 (stereo unspecified)	–	–	14µM	–	–	–
S=C(NCCCN1CCOCC1)N1CCN(c2nc(-c3ccc(Cl)cc3)cs2)CC1	–	–	3.5µM	–	?	?
CN1C2CCC1CC(OC(=O)c1ccc([N+](=O)[O-])cc1)C2 (stereo unspecified)	–	–	4µM	–	–	–
COc1ccc(N=C2S/C(=C\c3ccc(Cl)c([N+](=O)[O-])c3)C(=O)N2CCN(C)C)cc1	–	–	?	–	?	11µM
CN1C2CCC1CC(OC(=O)c1cccc(O)c1)C2 (stereo unspecified)	·	–	?	–	–	–
O=P(Nc1cccc(F)c1)(Oc1ccccc1F)Oc1ccccc1F	–	–	11µM	–	–	–
SMILES	Mm-Cpn inhibitor	GLP1R ag	GLP-1R inv ag	CCT chaperon mod	uPA generation	GLP1R cytotox
CCCc1cc(C(=O)Nc2c(C)nn(Cc3ccc(Cl)c(Cl)c3)c2C)no1	·	·	10µM	·	·	?
O=C(CCl)Nc1cc(S(=O)(=O)N2CCCCCC2)ccc1Cl	–	–	?	–	–	11µM
CCC(CC)c1nnc(NC(=O)CC(C)c2ccccc2)s1 (stereo unspecified)	–	–	10µM	–	–	–
Cc1nn(Cc2ccc(Cl)c(Cl)c2)c(C)c1NC(=O)c1cc(CC(C)C)on1	–	–	3.16µM	–	?	–
CC(C)Oc1ccc(CNC(=O)Oc2ccccc2)cc1	–	–	?	–	?	–
Cc1ccc(-n2c(/C=C/c3ccc4c(c3)OCO4)nc3ccccc3c2=O)cc1	–	·	·	·	·	·
COc1ccc(-n2c(/C=C/c3ccc(O)cc3)nc3ccccc3c2=O)cc1	–	–	10µM	–	–	–
COc1ccc(CCNC(=O)c2c(N)n(CCN3CCOCC3)c3nc4ccccc4nc23)cc1OC	–	–	10µM	–	–	–
CNCCCN1c2ccccc2CCc2ccccc21	–[15.4 µM]	–	4µM	–	?	–
CCCCc1ccc2[nH]cc(CCN)c2c1	–	–	10µM	–	–	?
O=C1C=CC(=O)C2C1C1(Cl)C(Cl)=C(Cl)C2(Cl)C1(Cl)Cl (stereo unspecified)	·	–	3.16µM	–	–	?
Cc1cccc(Cn2cc(C=O)c3ccccc32)c1	–	–	3.98µM	–	–	–
NC(CCc1ccccc1)c1csc(NC(=O)Nc2ccccc2Oc2ccccc2)n1 (stereo unspecified)	·	–	?	–	·	–
COc1cccc(C(=O)C2CCCN(Cc3cccc(C)n3)C2)c1 (stereo unspecified)	–	–	?	–	–	?
C[n+]1ccc(-c2ccccc2)c2ccccc21	–	–	–	-32	?	–
C=CCN1C(=O)/C(=C/c2ccc(O)c(OC)c2)S/C1=N/c1nccs1	–	–	–	–	–	–
CCn1nc(-c2cccs2)nc2c(=O)n(C)c(=O)nc1-2	–	–	2.8µM	–	–	?
Cc1ccc(NP(=O)(Oc2ccccc2F)Oc2ccccc2F)cc1C	–	–	?	–	–	–
Cc1nc(Nc2ccc(F)cc2)[nH]c(=O)c1CCC(C)C	–	–	7.94µM	–	–	?
O=P1(c2ccccc2)Nc2ccccc2N1c1ccccc1 (stereo unspecified)	·	–	4.5µM	–	–	–
CCOC(=O)c1c(C)n(-c2ccc(OC)cc2)c2ccc(O)c(CN(C)C)c12	–	–	5.6µM	–	–	?
CCN(CC)c1nc2ccccc2nc1C(=O)Nc1cccc(C(C)=O)c1	·	·	?	·	·	–
C=CC[C@]1(O)CCC2C3CCC4=CCCCC4C3CCC21C (stereo partly specified)	·	–	·	·	·	·
CN(C1=C(NC(=O)c2ccccc2)C(=O)c2ccccc2C1=O)C1CCS(=O)(=O)C1 (stereo unspecified)	–	–	?	–	10µM	?
CC1=C(N2CC2)C(=O)C(CO)=C(N2CC2)C1=O	·	–	?	–	–	0.79µM
